PubChem BioAssay AID493206 (National Center for Advancing Translational Sciences (NCATS), 2011)
Results filed as inconclusive are left out. Active and inactive are the calls of the source. The call rests on the fitted dose curve; in most records, active means well fitted inhibition curve with a large enough effect; inconclusive means small, poorly fitted or top-dose-only effect; inactive means flat fitted curve, though single readings scatter.

molecular target: Dual specificity tyrosine-phosphorylation-regulated kinase 1A (Homo sapiens) (UniProt Q13627); assay: Assay for Inhibitors of Dual-Specificity Tyrosine-(Y)-Phosphorylation Regulated Kinase 1A (Kinase-Glo assay): round 2 SAR; conditions: recombinant DYRK1A, Kinase-Glo ATP depletion luminescence; series mostly up to 76.9 µM
From the text: NIH Molecular Libraries Probe Production Centers Network [MLPCN] NIH Chemical Genomics Center [NCGC] MLPCN Grant: 1R03MH084827-01 PI Name: Tom Misteli NCGC Assay Overview: The CMGC group of protein kinases which includes CDK-like kinases (Clk) and Dyks are essential kinases found in all eukaryotes. Clks have been implicated to play a role in the regulation of alternative splicing; while Dyrks, in particular over expression of Dyrk1A, has been linked to diseases as Down syndrome (DS; OMIM 190685) and Alzheimer disease (AD; OMIM 104300). Among the members of the CMGC group, the Clks and the Dyrks are very closely related therefore to determine validity and selectivity of an active compound observed in the CLK4 qHTS screen (AID:1770), a bioluminescent counter-screen against Dyrk1A was developed. In addition, potent and selective compounds against Dyrk1A were identified to further assess the role of this enzyme in DS and AD. Dyrk1A (Invitrogen, cat # PV3785) was assayed using ATP and DYRKtide (AnaSpec, cat# 62698) as substrates. Promega Kinase-Glo (cat# V6712) technology was used to detect the residual ATP following kinetic reaction. The Kinase-Glo Plus contains Ultra-Glo [5] luciferase and D-luciferin which generates a bioluminescence signal from the remaining ATP. No enzyme and harmine (Sigma, cat # 286044-1G), a compound shown to inhibit Dyrks were used as a positive control; while DMSO treatment was used as a negative control.
NCGC Assay Protocol Summary: Two uL/well of substrate solution (8uM Dyrktide, 2uM ATP, 25mM Tris-HCl pH 7.5, 10mM MgCl2 , 0.5mM EGTA, 5mM cystein, 0.01% Triton X-100 final concentration) was dispensed into 1536-well assay plates (Greiner, solid white, medium-binding plates) with Aurora Discovery BioRAPTR Flying Reagent Dispenser (FRD, Beckton-Dickenson). Compound solution (23 nL) was transferred to the assay plate using Kalypsys pin tool equipped with a 1536-pin tool. One uL/well enzyme solution (5nM Dyrk1A, 25mM Tris-HCl pH7.5, 10mM MgCl2, 0.5mM EGTA, 5mM cystein, 0.01% Triton X-100 final concentration) was then added using FRD yielding a total kinase reaction volume of 3uL/well. After 2 hours of room temperature incubation, 3uL Kinase-Glo detection reagent was added for a final assay volume of 6uL/well. The plates were spun for 30 seconds (1000 rpm) and incubated at ambient temperature for 2 minutes followed by a luminescence read using Perkin Elmer ViewLux plate reader at 3 seconds exposure time and 2x binning.

Potency, inactive:
COc1cccc(Nc2ncc3nc(-c4cn(C)c5ccccc45)c(=O)n(CCC#N)c3n2)c1, Clc1cccc(-c2ccc3ncnc(NCc4ccc5c(c4)OCO5)c3c2)c1, Cn1ccc2cc(-c3ccc4ncnc(NCc5ccc6c(c5)OCO6)c4c3)ccc21

Potency, active:
COc1cccc(-c2ccc3ncnc(NCc4cccc(F)c4)c3c2)c1 4.63 µM, Cc1nc(C(C)N(C)c2ncnc3ccc(-c4ccc5c(c4)OCO5)cc23)cs1 (centres undefined) 29.2 µM, Cc1csc(CNc2ncnc3ccc(-c4ccc5c(c4)OCCO5)cc23)c1 1.64 µM, Clc1ccccc1-c1ccc2ncnc(NCc3cccnc3)c2c1 26 µM, Cc1ccc(CN(C)c2ncnc3ccc(-c4ccc(CO)o4)cc23)o1 0.823 µM, CC(O)c1ccc(-c2ccc3ncnc(NCCc4cnc[nH]4)c3c2)o1 (centres undefined) 23.2 µM, CN(CC1CCCCO1)c1ncnc2ccc(-c3ccc4c(c3)OCO4)cc12 (centres undefined) 0.292 µM, Cc1nc(CCNc2ncnc3ccc(-c4ccc5c(c4)OCO5)cc23)cs1 0.26 µM, c1csc(CNc2ncnc3cc(-c4ccc5c(c4)OCO5)ccc23)c1 26 µM, Cc1csc(CNc2ncnc3ccc(-c4ccc(C(C)O)o4)cc23)n1 (centres undefined) 26 µM, CN(CC1CCCCC1)c1ncnc2ccc(-c3ccc4c(c3)OCO4)cc12 0.26 µM, Fc1cccc(CNc2ncnc3ccc(-c4ccc5c(c4)OCO5)cc23)c1 0.463 µM, c1nc(NCc2ccc3c(c2)OCO3)c2cc(-c3ccc4c(c3)OCCO4)ccc2n1 4.12 µM, CCNC(=O)c1ccc(-c2ccc3ncnc(NCc4nccs4)c3c2)o1 10.4 µM, Fc1cccc(CNc2ncnc3ccc(-c4ccoc4)cc23)c1 0.823 µM, Cc1csc(CNc2ncnc3ccc(-c4ccc(C(=O)O)o4)cc23)n1 14.6 µM, c1nc(N2CCOCC2)c2cc(-c3ccc4c(c3)OCO4)ccc2n1 1.46 µM, Cc1ccsc1CN(C)c1ncnc2ccc(-c3ccc(COC(=O)N(C)C)o3)cc12 9.23 µM, c1nc(NCc2ccc3c(c2)OCO3)c2cc(-c3ccoc3)ccc2n1 18.4 µM, Cc1cccc(CNc2ncnc3ccc(-c4cccnc4)cc23)c1 29.2 µM, COc1cccc(-c2ccc3ncnc(NCc4ccc5c(c4)OCO5)c3c2)c1 9.23 µM, CN(CCc1ccco1)c1ncnc2ccc(-c3ccc4c(c3)OCO4)cc12 0.292 µM, CN(CC1CCCO1)c1ncnc2ccc(-c3ccc4c(c3)OCO4)cc12 (centres undefined) 0.26 µM, COc1cccc(-c2ccc3ncnc(NCc4cc(C)cs4)c3c2)c1 5.82 µM, Cc1nc(CCN(C)c2ncnc3ccc(-c4ccc5c(c4)OCO5)cc23)cs1 0.654 µM, Cc1cccc(-c2ccc3ncnc(NCc4cccc(F)c4)c3c2)c1 13 µM, c1cncc(-c2ccc3ncnc(NCc4cccs4)c3c2)c1 23.2 µM, Clc1cccc(-c2ccc3ncnc(NCc4cccnc4)c3c2)c1 18.4 µM, CN(C)CCCNc1ncnc2ccc(-c3ccc4c(c3)OCO4)cc12 8.23 µM, c1cncc(CNc2ncnc3ccc(-c4ccoc4)cc23)c1 9.23 µM, Cc1ccc(CNc2ncnc3ccc(-c4ccc(C(=O)O)o4)cc23)o1 10.4 µM, Cn1cncc1CNc1ncnc2ccc(-c3ccc4c(c3)OCO4)cc12 0.463 µM, c1cncc(CNc2ncnc3ccc(-c4ccco4)cc23)c1 26 µM, OCc1ccc(-c2ccc3ncnc(N4CCOCC4)c3c2)o1 16.4 µM, Cc1ccc(CNc2ncnc3cc(-c4ccc5c(c4)OCO5)ccc23)o1 23.2 µM, c1cncc(CNc2ncnc3ccc(-c4ccc5c(c4)OCO5)cc23)c1 0.412 µM
